Compound activity as filed in PubChem BioAssay.
Rows were chosen to be rich in hits. Some 7.3% of all compounds tested hit in one or more screens of this group.
RORgamma inh – qHTS for inhibitors of ROR gamma transcriptional activity | Drosophila S2 Gal4-RORgamma UAS-luciferase reporter, 20 h | 310,000 tested, 5.4% active | Potency, µM (highest dose often 53.6 µM), inactives show at the top dose activity change, negative = inhibition, actives largely listed as inhibitors | Nuclear receptor ROR-gamma (Mus musculus), P51450 | AID 2551, 2010; note: nearly all actives have a fitted effect of over 60% in size
Target sequence (P51450 whole entry, looked up, the tested form may be a part): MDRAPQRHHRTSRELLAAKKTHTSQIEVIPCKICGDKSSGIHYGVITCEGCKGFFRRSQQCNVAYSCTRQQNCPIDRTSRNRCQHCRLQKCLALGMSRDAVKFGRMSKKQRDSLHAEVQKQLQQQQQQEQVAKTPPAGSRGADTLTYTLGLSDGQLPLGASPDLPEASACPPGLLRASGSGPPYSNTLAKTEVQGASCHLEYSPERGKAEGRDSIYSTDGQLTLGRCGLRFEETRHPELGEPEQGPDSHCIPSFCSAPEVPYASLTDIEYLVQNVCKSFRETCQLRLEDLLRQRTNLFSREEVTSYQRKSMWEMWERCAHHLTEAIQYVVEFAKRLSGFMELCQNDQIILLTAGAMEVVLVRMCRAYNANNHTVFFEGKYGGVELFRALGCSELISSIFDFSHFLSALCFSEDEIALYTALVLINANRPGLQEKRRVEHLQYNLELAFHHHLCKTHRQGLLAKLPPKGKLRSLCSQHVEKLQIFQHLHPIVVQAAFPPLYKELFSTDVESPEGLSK
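Read-out: Photinus luciferase luminescence; inhibitors lower reporter signal. Insect Schneider cells with Gal4-ROR gamma fusion under metallothionein promoter, UAS reporter; 700 uM final copper sulfate induction, 20 hr, ambient temperature.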
Tau ThT inhib – qHTS for Inhibitors of Tau Fibril Formation, Thioflavin T Binding. Microtubule-associated protein tau (Homo sapiens), P10636. recombinant tau K18 P301L, heparin-induced fibrillization, ThT fluorescence. Potency, µM (series often up to 57.4 µM), without a hit: top-dose activity, negative = inhibition, most hits filed as inhibitors. 270,000 tested, 2.1% active. AID 1460, 2008; note: nearly all actives have a fitted effect of over 55% in size
Target sequence (P10636 561-689 P618L limits assumed): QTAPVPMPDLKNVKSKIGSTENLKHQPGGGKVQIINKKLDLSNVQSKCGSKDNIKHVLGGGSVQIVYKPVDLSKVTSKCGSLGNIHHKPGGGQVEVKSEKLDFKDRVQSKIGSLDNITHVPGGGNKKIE
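Using a mix of unlabeled (15 uM) and Alexa 594-labeled (0.24 uM) tau K18 P301L, heparin-triggered fibrillization over 6 hr at 37 C was scored by ThT fluorescence.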
Tau fluor cs – Counterscreen qHTS for Inhibitors of Tau Fibril Formation, Fluorescence Polarization; tau K18 P301L Alexa594 fluorescence, heparin fibrillization; Potency, µM (highest dose often 57.7 µM), for inactives: top-dose activity change, negative = decrease; 280,000 tested, 0.93% active; note: nearly all actives have a fitted effect of over 55% in size
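Human tau K18 P301L (15 uM unlabeled, 0.24 uM Alexa 594-labeled) in 100 mM sodium acetate pH 7 with 20 uM heparin, 6 hr at 37 C. ThT 30 uM added, 1 hr ambient; Alexa 594 FP and total fluorescence read at 555/632 nm.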
Tau FP inhib – qHTS for Inhibitors of Tau Fibril Formation, Fluorescence Polarization | K18 P301L tau heparin fibrillization, Alexa594 FP, 6 h | Potency, µM (top dose mostly 57.7 µM), for inactives: at the highest dose activity, negative = inhibition, most hits filed as inhibitors | 280,000 tested, 0.39% active | Microtubule-associated protein tau (Homo sapiens), P10636; note: nearly all actives have a fitted effect of over 55% in size
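Recombinant K18 P301L […], labeled with Alexa 594 at 0.24 uM over 15 uM unlabeled; heparin inducer 20 uM final; 37 C, 6 hr; FP endpoint.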
VP16 counter – VP16 counterscreen qHTS for inhibitors of ROR gamma transcriptional activity; 310,000 tested, 3.5% active; Potency, µM (highest dose often 53.6 µM), for the others: top-dose activity, negative = inhibition, most hits filed as inhibitors; AID 2546, 2010; Drosophila S2 Gal4-VP16 UAS-luciferase, luminescence, 20 h;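 note: Gal4-VP16 expression switched on by copper sulfate through the metallothionein promoter; nearly all actives have a fitted effect of over 50% in size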
Starred values were filed as active, the others as inactive; u = inconclusive; x = no result given; [ ] = remark or other dose. Calls come from the whole dose curve; as a rule, active = well fitted curve in the direction sought with a large enough effect; inconclusive = small, poorly fitted or top-dose-only effect, or another doubt; inactive = no such curve, though single readings can be large; an effect the other way counts as inactive or inconclusive. % is set by controls: 0 for no effect and ±100 for the full control effect; potency is the fitted concentration of half-maximal effect.

SMILES	RORgamma inh	Tau ThT inhib	Tau fluor cs	Tau FP inhib	VP16 counter
O=S(=O)(c1ccc(Cl)c(NC(=S)Nc2ccccc2N2CCOCC2)c1)N1CCOCC1	u	3.4%	-0.8%	3.6%	-7.1%
Cc1cc(Nc2cccc(Cl)c2)nc2ccc(NC(=O)Cc3c(F)cccc3Cl)cc12	x	u	7.94µM*[quencher]	-13.0%	x
Cc1ncsc1C(=O)Nc1nc2c(s1)CCCC2	-9.1%	-1.7%	3.4%	-2.5%	-8.7%
COCCCNS(=O)(=O)c1ccc2[nH]c3c(c2c1)CCCCC3	0.5%	x	x	x	-7.3%
Cc1ccc(S(=O)(=O)N2CCN(c3ccnc4cc(Cl)ccc34)CC2)cc1	u	-17.6%	-11.4%	4.9%	15.8µM*
O=S(=O)(Cc1ccccc1)N1CCNCC1	-16.8%	x	x	x	8.1%
NC(=S)N/N=C/c1c(O)ccc2ccccc12	1.12µM*	x	u	6.6%	3.98µM*
Cc1ccc2oc(=O)c(/C=C(\O)c3sc(C)nc3C)nc2c1	u	u	-12.4%	6.5%	u
COc1ccc(NC(=O)Nc2nnc(-c3ccccc3SCc3ccccc3)s2)cc1	-31.4%	-5.5%	3.55µM*[quencher]	u	-20.2%
C[C@@](N)(C(=O)O)c1ccc(P(=O)(O)O)cc1	0.5%	-6.7%	-5.8%	-4.5%	1.8%
CCCNC(=O)CSc1c(CCC)cnc2c1c(=O)n(C)c(=O)n2C	x	-3.0%	-1.4%	-3.1%	x
CCOC(=O)/C=C(\C)Sc1cc(O)c2ccccc2c1O	11.2µM*	1.78µM*	u	4.47µM*	u
O=[N+]([O-])c1cccnc1N1CCC(c2cc(-c3ccc(Cl)cc3)n[nH]2)CC1	u	7.94µM*	u	-7.8%	-9.8%
Cc1cccc(C(=O)N/N=C/c2ccccn2)c1	6.31µM*	-6.4%	1.2%	-0.6%	14.1µM*
Cc1ccc(NC(=S)N(Cc2ccccc2)Cc2cccs2)c(C)c1	7.08µM*	-3.1%	-14.2%	u	u
CC(=O)N1CCN(c2ccccc2NC(=O)COc2cc(C)ccc2C(C)C)CC1	-40.0%	-3.1%	-5.8%	6.7%	0.4%
COc1ccc(C(=O)NC(=S)NNC(=O)COc2ccccc2)cc1	7.08µM*	u	-12.2%	-2.2%	u
Cc1cccc(NC(=O)CSc2nc3ccc(NC(=O)c4cccs4)cc3s2)c1	x	5.3%	u	u	x
COc1cc(/C=N/Nc2nc3c(c(=O)n(C)c(=O)n3C)n2Cc2ccccc2)ccc1OC(=O)c1ccco1	-22.7%	u	7.94µM*[quencher]	u	17.8µM*
CCCCOc1ccc(C(=O)NCCOc2cccc(OC)c2)cc1	-0.1%	x	x	x	-5.3%
COc1cccc(CCc2ccccc2OCC(CN(C)C)OC(=O)CCC(=O)O)c1 (configuration not stated)	31.0%	x	x	x	6.2%
CC1(C)Cc2c(sc3nc(-c4ccccc4)n(N)c(=O)c23)CO1	-15.2%	-3.8%	-5.9%	5.4%	-2.0%
COc1cc(OC)c(C(=O)OCC(=O)c2cc(C)n(CC3CCCO3)c2C)cc1OC (configuration not stated)	u	-8.4%	-6.9%	-4.9%	-1.4%
Cc1ccc(C(=O)N/N=C\c2ccccn2)cn1	-30.5%	-14.4%	-8.1%	-7.6%	20.4%
O=C(/C=C/c1ccccc1)Oc1cccc2cccnc12	0.708µM*	-20.1%	-19.7%	-9.4%	4.47µM*
SMILES	RORgamma inh	Tau ThT inhib	Tau fluor cs	Tau FP inhib	VP16 counter
CCn1c(=O)c2c(n3c(=S)[nH]nc13)-c1ccccc1CC21CCCCC1	2.82µM*	u	u	-0.6%	-12.7%
C=CCOc1cccc(C(=O)/C=C2/C(=O)Nc3ccccc32)c1	12.6µM*	x	x	x	u
COC(=O)[C@@H]1C[C@@]2(O)[C@@H](O)[C@@H](O)[C@@H](O)C[C@H]2N1Cc1cc(F)ccc1F	3.1%	0.8%	-3.8%	-4.8%	-3.3%
Cc1cc(C)cc(C(=O)n2nc(C)c(S(=O)(=O)N3CCOCC3)c2C)c1	x	-9.1%	6.7%	13.2%	x
Cn1nnnc1SC(C(=O)Nc1ccc(F)cc1)c1ccccc1 (configuration not stated)	22.9%	3.5%	-1.5%	-4.1%	3.6%
COc1ccc(NC(=O)c2nc(S(=O)(=O)Cc3cccc(C)c3)ncc2Cl)c(OC)c1	u	x	x	x	7.94µM*
COc1ccc(C(=O)/C(=C\c2ccco2)N2C=CC=CC2=C(C#N)C#N)cc1	3.98µM*	12.6µM*	u	u	3.55µM*
COc1ccc(-c2nnc(SCC(=O)Nc3cc(C)on3)o2)cc1	11.2µM*	u	-8.5%	-13.1%	u
COc1cccc(CNC(=O)CCC(=O)N2CC(C)Sc3ccccc32)c1 (configuration not stated)	x	-3.7%	-8.4%	-3.7%	x
Cc1ccccc1NC(=O)Cn1nnc(C(=O)NCc2cccs2)c1N	x	0.4%	-7.8%	-10.3%	x
CCN(C(=O)Cn1nc2c3cc(F)ccc3n(Cc3cccc(C)c3)cc-2c1=O)c1cccc(C)c1	x	-16.1%	4.1%	0.8%	x
O=C(CNC(=S)NC(=O)C1CCCCC1)c1ccccc1	7.94µM*	-17.6%	-8.9%	-3.7%	u
CCC(C)(C)NC(=O)c1ccc(Sc2nncn2C)c([N+](=O)[O-])c1	-19.0%	5.8%	3.7%	2.3%	-8.8%
N#CC1=C2SCN(Cc3ccccc3)CN2C(=O)CC1c1cccs1 (configuration not stated)	-15.4%	28.2µM*	-27.8%	u	-2.6%
Cc1cc(-c2ccccc2)nc(N/N=C/c2ccco2)n1	8.91µM*	-16.0%	-5.6%	-3.9%	u
O=C(NCCc1ccccc1)c1ccc([N+](=O)[O-])cc1	7.94µM*	-17.9%	-9.0%	1.5%	u
Cc1[nH]c2ccccc2c1C(=O)CSC(=S)N(C)C1CCCCC1	44.6%	-13.7%	u	25.1µM*	2.9%
Oc1ccc(O)c(Cc2nc3ccccc3s2)c1	7.08µM*	u	u	14.6%	25.1µM*
CC(C)CCNC(=O)c1cn(C)c2ccc(S(=O)(=O)N3CCOCC3)cc2c1=O	x	6.8%	-9.8%	-7.9%	x
O=C(COc1ccc2ccccc2c1)Nc1ccncc1	u	-21.6%	-9.1%	-12.2%	12.6µM*
CC1=C(C(=O)OCc2ccccc2)C(c2ccc([N+](=O)[O-])cc2)NC(=O)N1CCCCCC(=O)O (configuration not stated)	10µM*	-17.9%	-10.8%	4.3%	17.6%
